Out of some 1,500 compounds screened, about 460 (31%) were called active. Inconclusive results (about 1%) are left out.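 The calls were made as follows: active = curve reaches 40% activation over neutral controls at an AC40 no higher than the top valid tested concentration; inconclusive = no clear call, values can overlap the other calls; inactive = signal moving opposite to the expected increase, and the rest.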 Only a sample is shown. Results with a measured potency or affinity are listed apart.

This experiment in a line: GLuc-reported insulin release enhancers, glucose-stimulated beta cells – cell-based, INS-1E, Gaussia luciferase, luminescence, cherry-pick, set 2, dose response (AID 977607).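 Also: 0% = median of the plate neutral control wells.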 The note with it: INS-1E GLuc insulin secretion reporter, 2-3 h, stronger effect = higher value; at 35 µM, 100% = signal doubled over neutral wells unless noted.
Regarding `CCSc1ccc2nnc(-c3ccc(F)cc3)n2n1`, the max activation was -17.1% [at 0.135 µM, 100% = signal doubled over neutral wells] (inactive).
For `C=CCNc1sc(C(=O)C2CC2)c(N)c1C#N`, the max activation is -24.8% [at 0.0016 µM, 100% = signal doubled over neutral wells] (inactive).
For `COc1ccc(Nc2nc(NCc3cccs3)nc3ccsc23)cc1OC` the value was -40.6% (inactive); for `COCCNc1nc(NC(C)C)nc2ccsc12`, -19.2% [at 0.046 µM, 100% = signal doubled over neutral wells] (inactive).
Take `Cc1cc(NC(=O)COC(=O)c2oc3c(Cl)cccc3c2C)no1`: the max activation was -17.9% [at 11 µM, 100% = signal doubled over neutral wells] (inactive).
As to `CCOC(=O)c1cnc2ccc(OCC)cc2c1N1CCN(c2ccccc2)CC1`, the max activation is -39.9% (inactive).
For `CCCOC(=O)Nc1ccc(S(=O)(=O)Nc2ncccn2)cc1`, the max activation was -14.1% [at 11 µM, 100% = signal doubled over neutral wells] (inactive).
Regarding `O=C(c1cccc(F)c1)N1CCCc2ccccc21`, the max activation is -18.1% [at 0.015 µM, 100% = signal doubled over neutral wells] (inactive).
Take `CCOc1nc(Nc2ccccc2F)nc(OCC)n1`: the max activation is -23.2% [at 0.0016 µM, 100% = signal doubled over neutral wells] (inactive).
On to `COc1nc(Nc2ccccc2)nc(OC)n1`, for which the max activation was -12% [at 0.0016 µM, 100% = signal doubled over neutral wells] (inactive).
`COc1ccc(S(=O)(=O)Nc2cccc(-c3ccc4nncn4n3)c2)cc1F`: the max activation was -16.1% [at 0.046 µM, 100% = signal doubled over neutral wells] (inactive).
With `C=CCOc1cccc(C(=O)N2CCC(CCC(=O)NC3CC3)CC2)c1`, the max activation was -8.53% [at 1.2 µM, 100% = signal doubled over neutral wells] (inactive).
With `C[C@@H]1CN([C@@H](C)CO)C(=O)c2cc(Br)cnc2O[C@H]1CN(C)C(=O)C1CC1`, the max activation is -19.6% [at 0.0016 µM, 100% = signal doubled over neutral wells] (inactive).
Take `NC(=O)C1CCN(c2nc(-c3ccccc3)nc3ccccc23)CC1`: the max activation is -15.2% [at 3.8 µM, 100% = signal doubled over neutral wells] (inactive).
Take `Cc1ccccc1Nc1c(-c2ccncc2)nc2ccc(Cl)cn12`: the max activation is -30.7% (inactive).
Then `COc1ccc(C(=O)c2ccc(OC)c(OC)c2)cc1`, with -16.7% [at 0.42 µM, 100% = signal doubled over neutral wells] (inactive); and `CCOC(=O)c1sc2nc(-c3ccccc3)ccc2c1N`, with -12.9% (inactive); and `C[C@@H](NC(=O)C[C@@H]1C[C@@H]2c3cc(NC(=O)Nc4ccccc4F)ccc3O[C@@H]2[C@@H](CO)O1)c1ccccc1`, with 34.4% [at 0.015 µM, 100% = signal doubled over neutral wells] (inactive).
Then `COc1ccc(-n2c(=S)[nH]c3cc(C(=O)Nc4ccc(OC)c(OC)c4)ccc3c2=O)cc1`, with -16.1% [at 0.0016 µM, 100% = signal doubled over neutral wells] (inactive); and `COc1ccc(C(=O)Nc2cccnc2Cl)cc1OC`, with -21.1% [at 0.0016 µM, 100% = signal doubled over neutral wells] (inactive).
For `O=C(Cc1csc(NC(=O)c2ccccc2)n1)NO`, the max activation was -12.5% [at 0.42 µM, 100% = signal doubled over neutral wells] (inactive).
For `O=S(=O)(c1ccc(-c2csc(Nc3ccc(Br)cc3)n2)cc1)N1CCCC1` the value was -14.1% [at 0.42 µM, 100% = signal doubled over neutral wells] (inactive).
As to `CS(=O)(=O)N1CCCCC1c1cc(C(=O)Nc2cccc3c2CCCC3)no1` (stereo not drawn), the max activation was -21.9% [at 0.0016 µM, 100% = signal doubled over neutral wells] (inactive).
For `Cc1ccc(S(=O)(=O)NCc2csc(-c3cccs3)n2)cc1`, the max activation is -16% [at 0.42 µM, 100% = signal doubled over neutral wells] (inactive).
`COc1ccc(CCN(C)C(=O)C(CCSC)NC(=O)c2ccco2)cc1OC` (stereo not drawn): the max activation was 35.3% (inactive).
Regarding `Nc1nc(N)nc(-c2ccc(Cl)cc2)n1`, the max activation is 24.3% (inactive).
With `CC(C)(C)NC(=O)N1c2ccccc2Sc2ccccc21`, the max activation was -17.6% [at 0.42 µM, 100% = signal doubled over neutral wells] (inactive).
For the molecule `CC(=O)c1c(C)oc2ccc(NS(=O)(=O)c3ccc(F)cc3C)cc12`, the max activation is -28.4% (inactive).
`CS(=O)(=O)c1nc(S(=O)(=O)c2ccc(Cl)cc2)c(N2CCCCCC2)s1`: the max activation was -34.1% (inactive).
With `Cc1nc2ccccc2c(=O)n1CCCN1CCOCC1`, the max activation was -15.9% [at 0.046 µM, 100% = signal doubled over neutral wells] (inactive).
For `Cc1ccc2c(c1)c(-c1ccccc1)nc1nncn12` the value was -21.1% [at 1.2 µM, 100% = signal doubled over neutral wells] (inactive); for `COc1nc(-c2ccccc2)c2cc(C)ccc2n1`, 42.4% [at 1.2 µM, 100% = signal doubled over neutral wells] (inactive).
For `CCN(CC)C(=O)n1c(Cc2ccccc2)nc2ccccc21` the value was -14.4% [at 0.005 µM, 100% = signal doubled over neutral wells] (inactive); for `CCCc1cc2c(OC)ccc(O)c2c(=O)n1C`, -19.2% [at 0.42 µM, 100% = signal doubled over neutral wells] (inactive).
As to `CCOc1ccc(NC(=O)[C@@H](NC(=O)OCc2ccccc2)[C@@H](C)CC)cc1`, the max activation is -32.5% [at 11 µM, 100% = signal doubled over neutral wells] (inactive).
For the molecule `CCCNC(=O)c1ccccc1NC(=O)COc1ccc(OC)cc1`, the max activation was -16% [at 11 µM, 100% = signal doubled over neutral wells] (inactive).
For the molecule `COc1ccc(CCNC(=O)CCn2c(=O)c3ccccc3n(CC(=O)NCC3CCCO3)c2=O)cc1OC` (stereo not drawn), the max activation is 20.3% [at 0.135 µM, 100% = signal doubled over neutral wells] (inactive).
Then `CCN(CC)C(=O)Cn1c(=O)oc2ccccc21`, with -21.2% (inactive); and `Cc1nccn1-c1ncnc2sc3c(c12)CCCC3`, with -26.7% [at 0.046 µM, 100% = signal doubled over neutral wells] (inactive); and `C=CCc1ccc(OCCOc2ccc(/C=N/n3cnnc3)cc2OCC)c(OC)c1`, with -24.1% [at 0.046 µM, 100% = signal doubled over neutral wells] (inactive).
Regarding `COc1ccc(/C=N/NC(=O)CN(C2=NS(=O)(=O)c3ccccc32)c2ccccc2)cc1OC`, the max activation was 23.5% (inactive).
For `CCOC(=O)N1CCN(C(=O)COc2ccccc2OC)CC1` the value was 19.9% [at 11 µM, 100% = signal doubled over neutral wells] (inactive).
Turning to `COc1ccc(/C=N/NS(=O)(=O)c2ccccc2)cc1OC`, the max activation was 16.8% (inactive).
As for `Cc1cc(C)c2c(C)nn(C3CCCCC3)c2n1`, the max activation was 20.5% (inactive).
Turning to `CSc1ccc(C(=O)C2CCCN(C(=O)c3ccc4c(c3)no[n+]4[O-])C2)cc1` (stereo not drawn), the max activation was -36.5% (inactive).
Regarding `COc1ccc(-c2nc(C(=O)O)cs2)cc1OC`, the max activation was 28.2% [at 0.42 µM, 100% = signal doubled over neutral wells] (inactive).
With `C=CCn1cnc2scc(-c3ccc(OC)cc3)c2c1=O`, the max activation was -14.9% [at 1.2 µM, 100% = signal doubled over neutral wells] (inactive).
For `CCOc1ccc(-c2nc(CSc3nnc(N)s3)cs2)cc1OC` the value was 23.2% (inactive).
In the case of `COc1ccc(CC(=O)O/N=C(\N)c2ccccc2)cc1OC`, the max activation was -13.5% [at 0.005 µM, 100% = signal doubled over neutral wells] (inactive).
For `COc1ccc(C(=O)O/N=C(\N)c2ccc(OC)c(OC)c2)cc1` the value was -23.3% [at 0.135 µM, 100% = signal doubled over neutral wells] (inactive); for `CC(=O)NCCc1nc2ccccc2n1CCOc1cccc(C)c1`, -27.1% (inactive); for `COc1ccc(OCC(=O)NNC(=O)Cn2c(=O)cnc3ccccc32)cc1`, -15.3% [at 1.2 µM, 100% = signal doubled over neutral wells] (inactive).
On to `O=C(c1ccccc1)c1ccc2ccccc2n1`, for which the max activation was -22.9% [at 0.0016 µM, 100% = signal doubled over neutral wells] (inactive).
With `O=C(Nc1ccccc1Oc1ccsc1C(=O)O)c1ccccc1F`, the max activation was 23.2% [at 0.42 µM, 100% = signal doubled over neutral wells] (inactive).
In the case of `Cc1cc(C)cc(C(=O)NC(=S)Nc2ccc(-c3cc4ccccc4oc3=O)cc2)c1`, the max activation is 14.9% (inactive).
Take `O=C(NCC1CCCO1)C1CCC(N2C(=O)c3ccccc3C2=O)CC1` (stereo not drawn): the max activation is 17.8% [at 11 µM, 100% = signal doubled over neutral wells] (inactive).
For the molecule `CN1CCN(NC(=O)c2cccc(S(=O)(=O)N3CCCCCC3)c2)CC1`, the max activation is 33% [at 1.2 µM, 100% = signal doubled over neutral wells] (inactive).
With `CC1CCN(C(=O)c2cccc(S(=O)(=O)N3CCN(c4ccccc4)CC3)c2)CC1`, the max activation was 35.2% [at 0.0016 µM, 100% = signal doubled over neutral wells] (inactive).

For the origin of these results see PubChem BioAssay AID977607 (Broad Institute, 2014).
